Measurements as given in PubChem BioAssay.
The source made the active and inactive calls.

Columns and labels:
[1] = tested on: PRMT1 (protein arginine N-methyltransferase 1); test: PRMT1 binders on small-molecule microarrays, primary screen, biochemical, small-molecule microarray, 635 nm fluorescence (AID 1088); conditions: small-molecule microarray binding, higher = more signal;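 further: binding of Prmt1 protein to compounds spotted on small-molecule microarray slides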
[2] = yeast growth modulation, basal conditions, primary screen, YJM789 clinical isolate, OD600, 24 h (AID 1089);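 further: growth of clinical yeast isolate S. cerevisiae YJM 789 seeded 1000 cells per well; test concentration not given here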; conditions: S. cerevisiae YJM789 growth, higher = more signal, called active from +8 up or from −8 down
[3] = fission yeast growth modulation, primary screen, strain 972, OD600, 24 h, no modulator (AID 1090);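 further: basal condition with compound alone and no growth modifier present; test concentration not given here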; conditions: S. pombe 972 growth, higher = more signal, called active from +8 up or from −8 down
[4] = S. cerevisiae growth modulation with rapamycin, primary screen, strain BY4716, OD600, 96 h (AID 1091); conditions: higher = more signal, called active from +8 up or from −8 down; further: test concentration not given here
[5] = target: Torsin-1A-interacting protein 2 (Homo sapiens) (UniProt Q8NFQ8); test: LULL1 binders on small-molecule microarray, primary screen, cell lysate, human LULL1 lysate, 635/667 nm fluorescence (AID 1092); conditions: hLULL1 lysate binding, 635 nm fluorescence, higher = more signal;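 further: probe is lysate of COS7 cells overexpressing human LULL1; score merges per-feature 667 nm fluorescence with signal-to-noise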
Chain of Torsin-1A-interacting protein 2 (Homo sapiens) (Q8NFQ8 whole entry, looked up): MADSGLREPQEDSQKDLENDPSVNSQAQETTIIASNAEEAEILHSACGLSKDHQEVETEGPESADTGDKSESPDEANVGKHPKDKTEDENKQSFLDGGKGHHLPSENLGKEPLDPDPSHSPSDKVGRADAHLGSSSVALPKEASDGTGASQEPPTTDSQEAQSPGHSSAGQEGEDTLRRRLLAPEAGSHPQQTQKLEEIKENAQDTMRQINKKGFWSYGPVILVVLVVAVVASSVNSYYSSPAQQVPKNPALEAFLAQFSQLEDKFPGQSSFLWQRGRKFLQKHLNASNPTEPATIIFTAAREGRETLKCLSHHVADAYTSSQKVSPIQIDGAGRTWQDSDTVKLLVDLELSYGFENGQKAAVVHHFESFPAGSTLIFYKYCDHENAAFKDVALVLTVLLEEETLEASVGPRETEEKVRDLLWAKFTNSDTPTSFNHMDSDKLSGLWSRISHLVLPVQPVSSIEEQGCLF

[6] = E. coli growth modulation, two-sided OD650, primary screen, E. coli filamentation project, strain DRC41, 24 h (AID 1093); conditions: OD650, 24 h, higher = more signal, called active from +8 up or from −8 down;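 further: MC1000 strain lacking acrAB efflux and sulA so SOS filamentation is blocked; test concentration not given here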
[7] = small-molecule microarray binders of probe aLefty2, primary screen, biochemical, biotinylated probe, 635/667 nm fluorescence (AID 1094); conditions: higher = more signal;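 further: score merges spot fluorescence near 667 nm with spot signal-to-noise ratio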
[8] = tested on: Noggin (protein binding on small-molecule microarray); test: Noggin binders on small-molecule microarray, primary screen, biochemical, 635/667 nm fluorescence (AID 1095); conditions: 635 nm fluorescence, higher = more signal;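 further: score merges 667 nm feature fluorescence with signal to noise over triplicate slides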
[9] = target: Neurogenic locus notch homolog protein 3 (Homo sapiens) (UniProt Q9UM47); test: NOTCH3 binders on small-molecule microarray, primary screen, biochemical, 635/667 nm fluorescence (AID 1096); conditions: NOTCH3 binding, 635 nm fluorescence, higher = more signal
Chain of Neurogenic locus notch homolog protein 3 (Homo sapiens) (Q9UM47 whole entry, looked up): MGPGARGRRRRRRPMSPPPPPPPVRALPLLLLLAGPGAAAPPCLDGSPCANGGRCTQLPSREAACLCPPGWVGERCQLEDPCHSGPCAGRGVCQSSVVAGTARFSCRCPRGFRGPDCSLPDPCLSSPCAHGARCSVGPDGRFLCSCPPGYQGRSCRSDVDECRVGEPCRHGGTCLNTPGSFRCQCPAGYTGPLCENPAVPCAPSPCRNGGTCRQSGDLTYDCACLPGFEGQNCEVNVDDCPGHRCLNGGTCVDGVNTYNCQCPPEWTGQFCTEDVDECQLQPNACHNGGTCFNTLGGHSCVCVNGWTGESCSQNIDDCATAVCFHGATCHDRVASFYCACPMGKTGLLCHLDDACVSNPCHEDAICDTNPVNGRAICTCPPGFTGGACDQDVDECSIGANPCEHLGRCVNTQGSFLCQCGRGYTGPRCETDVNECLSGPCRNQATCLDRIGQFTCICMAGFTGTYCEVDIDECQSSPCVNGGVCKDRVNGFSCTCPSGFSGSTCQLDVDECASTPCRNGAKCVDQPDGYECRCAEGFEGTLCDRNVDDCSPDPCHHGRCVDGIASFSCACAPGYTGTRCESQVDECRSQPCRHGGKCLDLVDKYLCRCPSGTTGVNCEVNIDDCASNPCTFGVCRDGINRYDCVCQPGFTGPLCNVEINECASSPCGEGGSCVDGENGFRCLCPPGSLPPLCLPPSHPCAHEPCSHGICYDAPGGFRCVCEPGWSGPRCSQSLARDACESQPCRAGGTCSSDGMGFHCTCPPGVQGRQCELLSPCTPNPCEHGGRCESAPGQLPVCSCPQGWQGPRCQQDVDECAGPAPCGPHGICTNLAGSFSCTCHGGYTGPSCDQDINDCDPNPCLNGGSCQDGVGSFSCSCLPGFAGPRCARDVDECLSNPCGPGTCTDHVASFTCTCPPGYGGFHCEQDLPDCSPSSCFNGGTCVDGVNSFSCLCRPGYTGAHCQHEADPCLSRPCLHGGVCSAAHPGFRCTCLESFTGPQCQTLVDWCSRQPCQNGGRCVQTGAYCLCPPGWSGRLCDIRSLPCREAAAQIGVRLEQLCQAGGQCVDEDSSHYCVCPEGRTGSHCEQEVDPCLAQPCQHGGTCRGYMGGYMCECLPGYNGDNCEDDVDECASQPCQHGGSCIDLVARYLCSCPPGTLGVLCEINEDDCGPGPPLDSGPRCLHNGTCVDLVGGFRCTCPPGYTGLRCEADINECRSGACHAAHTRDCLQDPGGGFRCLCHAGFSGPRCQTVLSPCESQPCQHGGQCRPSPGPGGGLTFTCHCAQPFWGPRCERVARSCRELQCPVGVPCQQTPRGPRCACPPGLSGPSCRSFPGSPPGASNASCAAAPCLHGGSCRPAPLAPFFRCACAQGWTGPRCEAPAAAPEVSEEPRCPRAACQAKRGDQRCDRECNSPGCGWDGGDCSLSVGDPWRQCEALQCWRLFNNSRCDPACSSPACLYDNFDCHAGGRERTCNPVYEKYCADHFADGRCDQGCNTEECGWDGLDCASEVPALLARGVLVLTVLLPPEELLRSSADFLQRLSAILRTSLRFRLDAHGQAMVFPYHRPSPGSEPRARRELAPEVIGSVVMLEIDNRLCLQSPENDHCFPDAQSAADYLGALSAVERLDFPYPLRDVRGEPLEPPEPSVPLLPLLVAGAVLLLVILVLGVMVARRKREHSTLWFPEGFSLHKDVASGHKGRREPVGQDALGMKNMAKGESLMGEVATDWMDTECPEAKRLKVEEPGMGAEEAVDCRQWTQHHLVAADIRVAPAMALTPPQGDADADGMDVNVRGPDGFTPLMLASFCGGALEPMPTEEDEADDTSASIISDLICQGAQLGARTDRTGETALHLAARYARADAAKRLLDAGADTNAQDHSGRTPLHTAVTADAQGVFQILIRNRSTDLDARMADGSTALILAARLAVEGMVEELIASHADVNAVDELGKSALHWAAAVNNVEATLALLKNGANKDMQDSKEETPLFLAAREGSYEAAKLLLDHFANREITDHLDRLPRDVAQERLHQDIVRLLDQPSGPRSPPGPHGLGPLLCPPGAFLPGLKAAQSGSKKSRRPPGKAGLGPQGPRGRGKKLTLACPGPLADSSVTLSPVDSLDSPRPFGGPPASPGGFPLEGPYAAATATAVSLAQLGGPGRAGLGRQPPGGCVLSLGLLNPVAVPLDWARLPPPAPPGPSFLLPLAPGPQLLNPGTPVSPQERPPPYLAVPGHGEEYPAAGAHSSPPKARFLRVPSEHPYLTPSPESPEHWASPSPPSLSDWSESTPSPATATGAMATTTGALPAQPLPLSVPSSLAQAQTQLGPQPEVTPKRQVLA

[10] = small-molecule microarray binders of probe aEGFR, primary screen, biochemical, biotinylated probe, 635/667 nm fluorescence (AID 1097); conditions: higher = more signal;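 further: probe is a biotinylated anti-EGFR antibody binding compounds printed on slides; score combines fluorescence near 667 nm and signal to noise of each spot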
[11] = tested on: Plasmodium falciparum Sir2 (PF13_0152, Sir2A); test: pfSir2 binders on small-molecule microarrays, primary screen, biochemical, small-molecule microarray, 635 nm fluorescence (AID 1098); conditions: small-molecule microarray binding, fluorescence 635 nm; higher = more signal;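 further: score merges spot fluorescence intensity with its signal-to-noise ratio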
[12] = small-molecule microarray binders of probe aDKK1, primary screen, biochemical, biotinylated probe, 635/667 nm fluorescence (AID 1099); conditions: higher = more signal;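 further: score merges 667nm spot fluorescence with signal to noise across triplicate slides; reference of the scale not given here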
[13] = small-molecule microarray binders of probe aCHRDL2, primary screen, biochemical, biotinylated probe, 635/667 nm fluorescence (AID 1100); conditions: higher = more signal
[14] = splicing luciferase reporter signal modulators, primary screen, spliceosome inhibition project, cell-based, HEK293, splice +/- reporter (AID 1101); conditions: luminescence, 24 h, higher = more signal, called active from +8 up or from −8 down;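 further: HEK293 cells carrying a splicing-competent luciferase reporter gene; test concentration not given here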
[15] = target: Fibroblast growth factor 10 (Homo sapiens) (UniProt O15520); test: FGF10 binders on small-molecule microarrays, primary screen, biochemical, small-molecule microarray, 635 nm fluorescence (AID 1102); conditions: FGF10 binding, fluorescence 635 nm, higher = more signal
Chain of Fibroblast growth factor 10 (Homo sapiens) (O15520 whole entry, looked up): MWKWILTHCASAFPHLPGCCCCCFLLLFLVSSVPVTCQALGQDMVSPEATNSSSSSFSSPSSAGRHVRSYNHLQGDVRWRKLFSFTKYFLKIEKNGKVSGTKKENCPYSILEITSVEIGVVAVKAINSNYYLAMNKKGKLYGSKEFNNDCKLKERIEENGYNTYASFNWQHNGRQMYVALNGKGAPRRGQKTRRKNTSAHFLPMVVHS

[16] = tested on: glycogen synthase kinase-3 (GSK3A per assay name; protocol says GSK3B); test: GSK3 binders on small-molecule microarrays, primary screen, biochemical, small-molecule microarray, 635 nm fluorescence, GSK3A (AID 1103); conditions: small-molecule microarray binding, fluorescence 635 nm; higher = more signal; further: the record names both GSK3A and GSK3B
[17] = target: Epidermal growth factor receptor (Homo sapiens) (UniProt P00533); test: EGFR binders on small-molecule microarrays, primary screen, biochemical, small-molecule microarray, 635 nm fluorescence (AID 1104); conditions: EGFR binding, higher = more signal;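 further: score merges 667 nm emission intensity with spot signal to noise over triplicate slides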
Chain of Epidermal growth factor receptor (Homo sapiens) (P00533 whole entry, looked up): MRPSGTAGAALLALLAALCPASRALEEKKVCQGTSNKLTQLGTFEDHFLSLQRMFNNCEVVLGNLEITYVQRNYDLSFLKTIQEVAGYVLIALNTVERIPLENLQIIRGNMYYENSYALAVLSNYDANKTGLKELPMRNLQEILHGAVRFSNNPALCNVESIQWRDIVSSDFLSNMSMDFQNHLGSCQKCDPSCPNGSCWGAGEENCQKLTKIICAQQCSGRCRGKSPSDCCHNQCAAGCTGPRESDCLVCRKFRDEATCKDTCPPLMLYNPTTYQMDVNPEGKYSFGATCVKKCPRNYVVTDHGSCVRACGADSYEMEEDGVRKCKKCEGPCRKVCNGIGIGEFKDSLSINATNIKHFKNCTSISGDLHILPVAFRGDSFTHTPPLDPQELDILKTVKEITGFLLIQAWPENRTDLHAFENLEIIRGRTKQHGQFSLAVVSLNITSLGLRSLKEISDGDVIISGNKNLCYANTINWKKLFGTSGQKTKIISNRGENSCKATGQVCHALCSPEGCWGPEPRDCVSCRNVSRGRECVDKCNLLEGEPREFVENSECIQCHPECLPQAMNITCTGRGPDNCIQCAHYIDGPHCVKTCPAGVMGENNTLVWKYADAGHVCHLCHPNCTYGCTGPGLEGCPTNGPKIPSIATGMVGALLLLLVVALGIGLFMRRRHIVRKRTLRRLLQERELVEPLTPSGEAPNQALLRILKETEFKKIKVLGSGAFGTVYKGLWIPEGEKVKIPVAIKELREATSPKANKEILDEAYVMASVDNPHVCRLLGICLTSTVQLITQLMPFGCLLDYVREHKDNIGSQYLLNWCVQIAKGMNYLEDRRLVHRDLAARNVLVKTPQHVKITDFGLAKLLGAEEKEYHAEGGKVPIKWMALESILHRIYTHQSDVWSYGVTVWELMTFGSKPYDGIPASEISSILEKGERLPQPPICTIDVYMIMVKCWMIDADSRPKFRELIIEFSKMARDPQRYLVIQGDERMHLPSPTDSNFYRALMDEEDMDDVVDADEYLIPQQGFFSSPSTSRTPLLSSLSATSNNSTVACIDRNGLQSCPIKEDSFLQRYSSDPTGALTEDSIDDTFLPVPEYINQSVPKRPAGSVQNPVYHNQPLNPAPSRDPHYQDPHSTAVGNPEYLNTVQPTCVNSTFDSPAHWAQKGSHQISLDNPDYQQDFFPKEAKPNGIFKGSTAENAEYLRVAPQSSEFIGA

[18] = target: Follistatin-related protein 3 (Homo sapiens) (UniProt O95633); test: FSTL3 binders on small-molecule microarrays, primary screen, biochemical, small-molecule microarray, 635 nm fluorescence (AID 1105); conditions: FSTL3 binding, higher = more signal;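 further: score merges emission near 667 nm and signal to noise per printed spot across three slides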
Chain of Follistatin-related protein 3 (Homo sapiens) (O95633 whole entry, looked up): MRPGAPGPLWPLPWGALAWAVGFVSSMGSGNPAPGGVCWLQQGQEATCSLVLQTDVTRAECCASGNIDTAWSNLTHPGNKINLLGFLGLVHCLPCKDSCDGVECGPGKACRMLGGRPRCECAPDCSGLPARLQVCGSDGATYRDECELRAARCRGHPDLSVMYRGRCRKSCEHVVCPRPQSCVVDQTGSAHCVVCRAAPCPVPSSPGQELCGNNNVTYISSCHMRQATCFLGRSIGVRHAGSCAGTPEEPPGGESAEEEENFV

[19] = target: Dickkopf-related protein 1 (Homo sapiens) (UniProt O94907); test: DKK1 binders on small-molecule microarrays, primary screen, biochemical, small-molecule microarray, 635 nm fluorescence scan (AID 1106); conditions: DKK1 binding, higher = more signal;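 further: score merges emission near 667 nm with signal to noise over three replicate slides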
Chain of Dickkopf-related protein 1 (Homo sapiens) (O94907 whole entry, looked up): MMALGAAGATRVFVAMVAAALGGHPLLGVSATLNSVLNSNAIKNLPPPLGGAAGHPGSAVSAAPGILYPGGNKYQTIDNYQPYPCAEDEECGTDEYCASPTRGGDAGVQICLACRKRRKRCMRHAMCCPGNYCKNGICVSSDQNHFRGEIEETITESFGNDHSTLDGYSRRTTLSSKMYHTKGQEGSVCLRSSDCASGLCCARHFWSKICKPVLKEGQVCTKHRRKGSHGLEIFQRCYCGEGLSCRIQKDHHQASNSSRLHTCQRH

[20] = tested on: Inhibin beta A chain (activin A); test: INHBA (activin A) binders on microarrays, primary screen, biochemical, small-molecule microarray, 635 nm fluorescence scan (AID 1107); conditions: small-molecule microarray binding, higher = more signal;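 further: mouse activin A protein probed at 4.33 µg/mL on printed slides; score merges bound-protein fluorescence near 667 nm with spot signal-to-noise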

Row | Structure (SMILES) | composite z-score [1] | z-score [2] | z-score [3] | z-score [4] | composite z-score [5] | z-score [6] | composite z-score [7] | composite z-score [8] | composite z-score [9] | composite z-score [10] | composite z-score [11] | composite z-score [12] | composite z-score [13] | z-score [14] | composite z-score [15] | composite z-score [16] | composite z-score [17] | composite z-score [18] | composite z-score [19] | composite z-score [20]
1 | COc1ccc([C@H]2OC[C@@H]3CCC(=O)N32)cc1 | -0.136 | -0.481 (inactive) | -0.809 (inactive) | 0.981 (inactive) | 0.399 | -0.013 (inactive) | -0.0699 | 0.397 | 1.01 | 0.0826 | 0.178 | -0.235 | -0.374 | -0.00375 (inactive) | 0.66 | 1.17 | 0.339 | 0.954 | 0.294 | 0.0892
2 | O=C1O[C@@H](c2ccccc2)[C@@H](c2ccccc2)N2[C@@H](c3ccc(OCCO)cc3)[C@]3(C(=O)Nc4ccc(C#CC5=CCCCC5)cc43)[C@@H](C(=O)N3CCCCCCC3)[C@H]12 | 1.53 | 1.1 (inactive) | -1.09 (inactive) | 2.13 (inactive) | 3.98 | 0.29 (inactive) | 1.6 | 1.78 | 1.03 | 1.26 | 1.66 | 2.71 | 1.43 | -0.447 (inactive) | 1.32 | 1.33 | 1.71 | 1.58 | 2.08 | 1.91
3 | O=C(O)[C@@]1(CCS(=O)(=O)c2ccccc2)N=C(c2ccc(OCCCO)cc2)O[C@H]1c1ccccc1 | 1.07 | -0.326 (inactive) | -5.25 (inactive) | -0.934 (inactive) | 3.46 | 0.712 (inactive) | 0.16 | -0.0519 | -0.0296 | -0.144 | 0.729 | 0.737 | 0.905 | -0.123 (inactive) | -0.678 | -0.123 | -0.264 | 0.215 | -1.05 | 0.658
4 | C#CCN1[C@H](/C=C/C2CC2)[C@H](Cc2ccccc2)OC(=O)[C@@H]1Cc1ccccc1 | 0.663 | -0.651 (inactive) | 0.241 (inactive) | 0.79 (inactive) | 0.613 | -0.714 (inactive) | -0.102 | 0.792 | 0.0922 | -0.118 | 1.16 | -0.411 | -0.507 | 0.23 (inactive) | 0.294 | 0.109 | 0.323 | 0.326 | 0.428 | 0.849
5 | COC(=O)[C@H](Cc1ccccc1)N[C@H](/C=C/C1CC1)[C@@H](O)Cc1ccccc1 | -0.108 | -1.56 (inactive) | -5.75 (inactive) | -0.751 (inactive) | -0.316 | 1.04 (inactive) | -0.279 | 0.195 | -0.469 | -0.178 | -0.111 | -0.351 | 0.327 | -1.16 (inactive) | -0.66 | -1.22 | -0.579 | -0.244 | -0.506 | 0.0419
6 | COC(=O)c1c2oc(c1C(=O)OC)C(=O)NC1(CCCCC1)c1cn(nn1)C[C@H](Cc1ccccc1)NC(=O)N[C@H](CO)CC2 | 1.27 | 0.517 (inactive) | 0.718 (inactive) | -0.466 (inactive) | 2.86 | 1.52 (inactive) | -0.186 | 0.322 | 0.705 | -0.171 | -0.856 | 0.0173 | -0.709 | -0.365 (inactive) | 1.15 | 0.386 | 0.0053 | 0.34 | 0.25 | -0.007
7 | COc1ccccc1CN1C(=O)c2ccccc2[C@@H](C(=O)NCc2ccccc2)[C@@H]1c1ccc(CO)cc1 | 0.713 | 0.649 (inactive) | 0.417 (inactive) | 0.253 (inactive) | 2.33 | 0.409 (inactive) | -0.26 | 0.286 | 0.271 | -0.336 | 1.48 | -0.262 | 0.617 | -0.263 (inactive) | -0.144 | 0.883 | -0.154 | -0.113 | -0.258 | -0.134
8 | CC(=CC1CCCCC1)[C@@H](NC(=O)c1cccnc1)c1ccc(-c2ccccc2)cc1 | -0.0028 | 1.36 (inactive) | 0.92 (inactive) | 2.06 (inactive) | 1.16 | -2.18 (inactive) | -0.0042 | -0.18 | 0.298 | -0.222 | -0.178 | -0.0066 | 0.849 | 0.772 (inactive) | -0.599 | -1.11 | -0.419 | -0.195 | -0.44 | 0.679
9 | Cc1ccc(S[C@]2(C(=O)NCC(C)C)CC(=O)N(Cc3cc(C(F)(F)F)cc(C(F)(F)F)c3)[C@@H]2c2ccc(CO)cc2)cc1 | 0.407 | -0.463 (inactive) | -0.924 (inactive) | -0.429 (inactive) | 0.472 | -0.869 (inactive) | 0.522 | -0.671 | -0.643 | -0.073 | 0.889 | 0.209 | 0.736 | 0.585 (inactive) | -0.417 | -0.725 | -1.25 | -0.634 | -0.326 | 0.96
